In the supplement of paper PMC3545927:
This is one part of the list. How many sequences the whole screen found active is unknown.

Target: furin, P09958
Experiment: furin cleavage Z-score vs untreated control; higher = more cleavage, active = 3.5 or more, inactive = 1 or less, 8 variable residues between constant flanks
Procedure, shortened: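 To give the cleavage Z-score, log read counts were set against furin-free reactions, lowess-adjusted and scaled by median absolute deviation. These counts came from PCR adapter-tagged, sequenced DNA released when purified furin cut 8-mer peptides fused to a cDNA oligonucleotide and held on magnetic beads by their N-terminus. Digests were 0.01 ml, 1:10 enzyme:substrate, in 50 mM HEPES pH 7.5 with CaCl2 and NaCl, for 7.5, 15 or 30 min.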

furin, P09958, sequence (P09958 whole entry): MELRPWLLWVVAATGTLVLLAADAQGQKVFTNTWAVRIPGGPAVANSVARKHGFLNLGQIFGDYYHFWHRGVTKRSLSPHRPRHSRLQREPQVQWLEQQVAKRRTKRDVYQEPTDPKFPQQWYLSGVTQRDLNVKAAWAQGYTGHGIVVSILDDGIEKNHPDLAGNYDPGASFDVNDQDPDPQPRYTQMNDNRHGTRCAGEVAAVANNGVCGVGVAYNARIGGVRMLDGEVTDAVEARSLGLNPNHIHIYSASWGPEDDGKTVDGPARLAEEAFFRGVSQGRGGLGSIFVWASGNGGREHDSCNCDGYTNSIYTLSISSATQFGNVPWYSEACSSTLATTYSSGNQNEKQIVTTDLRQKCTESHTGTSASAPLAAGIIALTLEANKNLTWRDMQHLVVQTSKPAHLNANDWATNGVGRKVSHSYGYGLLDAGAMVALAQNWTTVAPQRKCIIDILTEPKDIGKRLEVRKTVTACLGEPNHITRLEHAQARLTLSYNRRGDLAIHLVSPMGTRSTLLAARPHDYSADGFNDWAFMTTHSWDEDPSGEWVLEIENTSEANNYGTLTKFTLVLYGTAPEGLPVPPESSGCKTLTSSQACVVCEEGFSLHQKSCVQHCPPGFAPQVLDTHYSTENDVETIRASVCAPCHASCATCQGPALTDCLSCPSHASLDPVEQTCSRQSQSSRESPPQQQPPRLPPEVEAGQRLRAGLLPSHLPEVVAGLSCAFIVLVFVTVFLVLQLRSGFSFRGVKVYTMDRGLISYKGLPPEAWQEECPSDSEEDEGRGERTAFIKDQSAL

CAMAECSQHLAGNASASA [HC1683]
furin cleavage Z-score (7.5 min): 0.693 (inactive)
furin cleavage Z-score (15 min): -0.153 (inactive)
furin cleavage Z-score (30 min): 0.354 (inactive)

CAEANAEDVVAGNASASA [HC1366]
furin cleavage Z-score (7.5 min): 0.916 (inactive)
furin cleavage Z-score (15 min): -1.42 (inactive)
furin cleavage Z-score (30 min): -0.854 (inactive)

CAKHMWNFISAGNASASA [HC1042]
furin cleavage Z-score (7.5 min): -0.105 (inactive)
furin cleavage Z-score (15 min): -0.376 (inactive)
furin cleavage Z-score (30 min): -0.363 (inactive)

CAITGHRMAWAGNASASA [HC317]
furin cleavage Z-score (7.5 min): -0.992 (inactive)
furin cleavage Z-score (15 min): -0.446 (inactive)
furin cleavage Z-score (30 min): -1.11 (inactive)

CAPVYCFTPSAGNASASA [HC413]
furin cleavage Z-score (7.5 min): 0.856 (inactive)
furin cleavage Z-score (15 min): 1.3
furin cleavage Z-score (30 min): 0.586 (inactive)

CARSKRNIIGAGNASASA [FS-1869]
furin cleavage Z-score (7.5 min): 6.5 (active)
furin cleavage Z-score (15 min): 8.47 (active)
furin cleavage Z-score (30 min): 8.95 (active)

CARSKRDPIIAGNASASA [FS-3206]
furin cleavage Z-score (7.5 min): -1.19 (inactive)
furin cleavage Z-score (15 min): 0.347 (inactive)
furin cleavage Z-score (30 min): 1.06

CARSKRCSCSAGNASASA [FS-2809]
furin cleavage Z-score (7.5 min): 0.463 (inactive)
furin cleavage Z-score (15 min): -0.402 (inactive)
furin cleavage Z-score (30 min): 1.36

CARSKRSSSHAGNASASA [FS-2184]
furin cleavage Z-score (7.5 min): 7.92 (active)
furin cleavage Z-score (15 min): 8.7 (active)
furin cleavage Z-score (30 min): 6.8 (active)

CARSSRSPPGAGNASASA [FS-3098]
furin cleavage Z-score (7.5 min): -0.0484 (inactive)
furin cleavage Z-score (15 min): 0.711 (inactive)
furin cleavage Z-score (30 min): 1.37

CARSARSPPGAGNASASA [FS-3074]
furin cleavage Z-score (7.5 min): -0.433 (inactive)
furin cleavage Z-score (15 min): -0.609 (inactive)
furin cleavage Z-score (30 min): -0.311 (inactive)

CARSPRSPPGAGNASASA [FS-3091]
furin cleavage Z-score (7.5 min): 2.88
furin cleavage Z-score (15 min): 4.13 (active)
furin cleavage Z-score (30 min): 4.13 (active)

CARYQRSHDDAGNASASA [FS-2320]
furin cleavage Z-score (7.5 min): 0.707 (inactive)
furin cleavage Z-score (15 min): -0.328 (inactive)
furin cleavage Z-score (30 min): 0.764 (inactive)

CAVPPRYPRDAGNASASA [FS-311]
furin cleavage Z-score (7.5 min): 5.8 (active)
furin cleavage Z-score (15 min): 6.12 (active)
furin cleavage Z-score (30 min): 6.06 (active)

CARYPRDVRDAGNASASA [FS-2538]
furin cleavage Z-score (7.5 min): 8.26 (active)
furin cleavage Z-score (15 min): 9.51 (active)
furin cleavage Z-score (30 min): 6.93 (active)

CARYPRNVEEAGNASASA [FS-2850]
furin cleavage Z-score (7.5 min): 4.99 (active)
furin cleavage Z-score (15 min): 7.34 (active)
furin cleavage Z-score (30 min): 7.13 (active)

CARRWREVEEAGNASASA [FS-2803]
furin cleavage Z-score (7.5 min): -0.554 (inactive)
furin cleavage Z-score (15 min): -1.56 (inactive)
furin cleavage Z-score (30 min): 0.0666 (inactive)

CARSLREFEEAGNASASA [FS-3087]
furin cleavage Z-score (7.5 min): -2.22 (inactive)
furin cleavage Z-score (15 min): 0.955 (inactive)
furin cleavage Z-score (30 min): 0.853 (inactive)

CAATPCSAHLAGNASASA [HC2463]
furin cleavage Z-score (7.5 min): 0.828 (inactive)
furin cleavage Z-score (15 min): 1.41
furin cleavage Z-score (30 min): 1.31

CARHADVIPVAGNASASA [HC728]
furin cleavage Z-score (7.5 min): -2.29 (inactive)
furin cleavage Z-score (15 min): -0.0929 (inactive)
furin cleavage Z-score (30 min): -1.98 (inactive)

CAAEVIAPAVAGNASASA [HC1032]
furin cleavage Z-score (7.5 min): -0.225 (inactive)
furin cleavage Z-score (15 min): -0.402 (inactive)
furin cleavage Z-score (30 min): -0.162 (inactive)

CAVVCCSWSYAGNASASA [HC2048]
furin cleavage Z-score (7.5 min): -1.44 (inactive)
furin cleavage Z-score (15 min): -0.879 (inactive)
furin cleavage Z-score (30 min): -0.0857 (inactive)

CANDSRHLRNAGNASASA [FS-1647]
furin cleavage Z-score (7.5 min): 0.543 (inactive)
furin cleavage Z-score (15 min): 0.626 (inactive)
furin cleavage Z-score (30 min): 1.57

CAILWRLKRQAGNASASA [FS-1215]
furin cleavage Z-score (7.5 min): 10.9 (active)
furin cleavage Z-score (15 min): 9.84 (active)
furin cleavage Z-score (30 min): 7.41 (active)

CANDSRLKRQAGNASASA [FS-1038]
furin cleavage Z-score (7.5 min): 6.07 (active)
furin cleavage Z-score (15 min): 5.6 (active)
furin cleavage Z-score (30 min): 6.15 (active)

CAVVCRSMSYAGNASASA [HC90]
furin cleavage Z-score (7.5 min): 1.85
furin cleavage Z-score (15 min): 0.752 (inactive)
furin cleavage Z-score (30 min): 0.571 (inactive)

CAFSHRQVRYAGNASASA [FS-929]
furin cleavage Z-score (7.5 min): 0.403 (inactive)
furin cleavage Z-score (15 min): 1.8
furin cleavage Z-score (30 min): 2.61

CANRARFRRAAGNASASA [FS-64]
furin cleavage Z-score (7.5 min): 8.77 (active)
furin cleavage Z-score (15 min): 9.51 (active)
furin cleavage Z-score (30 min): 7.84 (active)

CAFRARQIRYAGNASASA [FS-419]
furin cleavage Z-score (7.5 min): 2.8
furin cleavage Z-score (15 min): 5.19 (active)
furin cleavage Z-score (30 min): 2.15

CALNKSFRRAAGNASASA [FS-354]
furin cleavage Z-score (7.5 min): 0.697 (inactive)
furin cleavage Z-score (15 min): -0.445 (inactive)
furin cleavage Z-score (30 min): 1.37

CAFRARFRRLAGNASASA [FS-526]
furin cleavage Z-score (7.5 min): 10.4 (active)
furin cleavage Z-score (15 min): 12.1 (active)
furin cleavage Z-score (30 min): 9.87 (active)

CADCTTPCSGAGNASASA [HC1951]
furin cleavage Z-score (7.5 min): 0.95 (inactive)
furin cleavage Z-score (15 min): 0.00642 (inactive)
furin cleavage Z-score (30 min): 1.2

CAMEECSQVLAGNASASA [HC1750]
furin cleavage Z-score (7.5 min): 1.44
furin cleavage Z-score (15 min): -0.739 (inactive)
furin cleavage Z-score (30 min): 1.26

CACSTRVRRQAGNASASA [FS-120]
furin cleavage Z-score (7.5 min): 11 (active)
furin cleavage Z-score (15 min): 8.81 (active)
furin cleavage Z-score (30 min): 7.5 (active)

CALPYLVAYQAGNASASA [HC952]
furin cleavage Z-score (7.5 min): 0.718 (inactive)
furin cleavage Z-score (15 min): -1.65 (inactive)
furin cleavage Z-score (30 min): -1.41 (inactive)

CALPKRVRRQAGNASASA [FS-1029]
furin cleavage Z-score (7.5 min): 11.3 (active)
furin cleavage Z-score (15 min): 12.3 (active)
furin cleavage Z-score (30 min): 8.74 (active)

CAVPERCRRQAGNASASA [FS-1580]
furin cleavage Z-score (7.5 min): 6.62 (active)
furin cleavage Z-score (15 min): 9.1 (active)
furin cleavage Z-score (30 min): 6.98 (active)

CAVGDLCGSVAGNASASA [HC299]
furin cleavage Z-score (7.5 min): -0.438 (inactive)
furin cleavage Z-score (15 min): -0.375 (inactive)
furin cleavage Z-score (30 min): 1.2

CAFLTRVEAQAGNASASA [HC585]
furin cleavage Z-score (7.5 min): -0.981 (inactive)
furin cleavage Z-score (15 min): 1.44
furin cleavage Z-score (30 min): -1 (inactive)

CAVPYFVRVQAGNASASA [HC615]
furin cleavage Z-score (7.5 min): -1.87 (inactive)
furin cleavage Z-score (15 min): 0.165 (inactive)
furin cleavage Z-score (30 min): -0.325 (inactive)

CATTPCSPSWAGNASASA [HC1899]
furin cleavage Z-score (7.5 min): 0.637 (inactive)
furin cleavage Z-score (15 min): 0.489 (inactive)
furin cleavage Z-score (30 min): -0.787 (inactive)

CAPEFFTELDAGNASASA [HC1220]
furin cleavage Z-score (7.5 min): -0.864 (inactive)
furin cleavage Z-score (15 min): -0.533 (inactive)
furin cleavage Z-score (30 min): -1.32 (inactive)

CAFVQRVFRDAGNASASA [FS-776]
furin cleavage Z-score (7.5 min): -0.109 (inactive)
furin cleavage Z-score (15 min): -0.244 (inactive)
furin cleavage Z-score (30 min): 0.515 (inactive)

CAAVQRVPRDAGNASASA [FS-1312]
furin cleavage Z-score (7.5 min): 6.89 (active)
furin cleavage Z-score (15 min): 6.58 (active)
furin cleavage Z-score (30 min): 5.33 (active)

CALQERVPRDAGNASASA [FS-1366]
furin cleavage Z-score (7.5 min): 7.28 (active)
furin cleavage Z-score (15 min): 7.82 (active)
furin cleavage Z-score (30 min): 7.62 (active)

CAQRQPFPRDAGNASASA [FS-951]
furin cleavage Z-score (7.5 min): 0.0863 (inactive)
furin cleavage Z-score (15 min): 0.099 (inactive)
furin cleavage Z-score (30 min): -1.03 (inactive)
